{"source": "PubChem BioAssay AID492980", "about": "(National Center for Advancing Translational Sciences (NCATS), 2010)", "note": "In all, about 1,400 compounds went through this assay and fewer than 10 were called active. Roughly 11% stayed inconclusive and do not appear here. Calls come from the whole dose curve. Only a sample is shown."}
{"assay": "Assay for Inhibitors of Influenza NS1 Protein Function: Hit Validation", "conditions": "influenza NS1 function cell assay, 15-point titration; series mostly up to 32.9 µM", "text": "NIH Chemical Genomics Center [NCGC]\nNIH Molecular Libraries Probe Centers Network [MLPCN]\nAssay Submitter (PI): Daniel Engel\nInfluenza is a world-wide public health problem and emerging forms of the virus have the potential to cause a pandemic of equal or greater magnitude to the outbreaks recorded in 1918, 1957 or 1968. Vaccine development is proceeding and there also exist two classes of anti-influenza compounds. However these therapeutic modalities are neither fully effective nor widely enough available to fulfill global needs. In addition their potential usefulness against newly emergent strains is not known. Efforts are needed to develop novel agents against influenza virus, including broad-spectrum agents. Identification of small molecules that inhibit NS1 function either directly or by interfering with specific cellular pathways may be a key to increasing our defense against the virus.\nWe have miniaturized and optimized a cell based assay in which NS1 from influenza A is expressed in the budding yeast S. cerevisiae. NS1 is a multi-functional protein that counters the host innate immune response and facilitates viral versus cellular gene expression. Expression of NS1 causes a pronounced slow growth phenotype in yeast due to its intrinsic molecular activities. Small molecules that suppress the slow growth phenotype can be identified by a straightforward growth recovery assay using optical density (OD) as the measurement. The same yeast strain not expressing NS1 was used as positive control in the yeast growth recovery assay. The present experiment attempted to confirm the activity of compounds observed in the primary screen.\nThe yeast S. cerevisiae control and NS1 expressing cells were kindly supplied by laboratory of Dr. Daniel Engel, University of Virginia. Yeast starter cultures were stored in single use aliquots at -80C.\n1. Yeast culture medium per liter: 1.2 g Yeast Nitrogen Base (w/out amino acids and Ammonium Sulphate), 5.0g Ammonium Sulphate, 0.77g -URA DO (drop-out) Supplement, adjust pH to 6.0. Adjust to 2% glucose prior to inoculating with yeast.\n2. Yeast assay medium: 1.2 g Yeast Nitrogen Base (w/out amino acids and Ammonium Sulphate), 5.0g Ammonium Sulphate, 0.77g -URA DO (drop-out) Supplement, adjust pH to 6.0. Adjust to 2% D-galactose prior to inoculating with yeast.\n1. Inoculate 100 mls of yeast culture medium with 1 ml of frozen yeast aliquote. Incubate overnight at 30C, 250RPM.\n2. Harvest overnight culture at 4000 RPM and wash pellet with 15 mls H2O 3x.\n3. Re-suspend washed pellet in 10 mls of yeast assay medium.\n4. Prepare a 1:100 dilution of re-suspended culture in yeast assay medium.\n5. Dispense 3.5 ul per well of reagents in step 4 in columns 2-48 in a black clear bottom 1536 well plate.\n6. Dispense 3.5 ul per well of yeast assay medium in column 1 only.\n7. Transfer 23 nl of compound per well.\n8. Dispense 3.5 ul per well of yeast assay medium in columns 1-48.\n9. Read plate using Viewlux protocol for optical density 600 (OD600) using excitation filter 600nm."}
{"smiles": "Cc1cccc(N=C2NN=C(c3c[nH]c4ccccc34)CS2)c1", "outcome": "inactive"}
{"smiles": "Cc1ccc(-c2ccc(=O)n(CC(=O)NCCCN3CCCCC3)n2)cc1", "outcome": "inactive"}
{"smiles": "CC(C)CCN(C(=O)c1csnn1)C(C(=O)NC1CCCC1)c1ccccc1", "note": "(stereo unspecified)", "outcome": "inactive"}
{"smiles": "COc1ccccc1C(=O)Nc1ccnn1C1CCN(C(=O)C(C)(C)C)CC1", "outcome": "inactive"}
{"smiles": "COc1ccc(C(C(=O)NC2CCCCC2)N(C(=O)Cc2c[nH]c3ccccc23)c2ccccc2)cc1OC", "note": "(stereo unspecified)", "outcome": "inactive"}
{"smiles": "O=C1c2cccc(OCC(=O)N3N=C(c4cccs4)CC3c3ccc(F)cc3)c2CCN1Cc1ccccc1", "note": "(stereo unspecified)", "outcome": "inactive"}
{"smiles": "COc1cccc(OC)c1C(=O)Nc1nnc(C(C)C)s1", "outcome": "inactive"}
{"smiles": "Cn1c(CC(=O)Nc2ccccc2)nnc1SCC(=O)c1ccccc1", "outcome": "inactive"}
{"smiles": "COc1cc2c(cc1NC(=O)CN1CCN(S(=O)(=O)c3ccc(F)cc3)CC1)oc1ccccc12", "outcome": "inactive"}
{"smiles": "CCCc1cc(=O)[nH]c(SCC(=O)c2cc(C)n(CCC)c2C)n1", "outcome": "inactive"}
{"smiles": "Cc1cccc([C@@H]2[C@@H]3C(=O)N(Cc4ccccc4)C(=O)[C@@H]3[C@]3(C)C(=O)N(c4ccc(Br)cc4)C(=O)N23)c1", "outcome": "inactive"}
{"smiles": "Nc1cccc(-c2cc(-c3ccccc3)nc(-c3cccc(N)c3)n2)c1", "outcome": "inactive"}
{"smiles": "COc1ccc(S(=O)(=O)Nc2c(C)n(C)n(-c3ccccc3)c2=O)cc1", "outcome": "inactive"}
{"smiles": "Cc1cccc(-n2c(SCC(=O)Nc3cccc(S(=O)(=O)NC4=NCCCCC4)c3)nc3ccccc3c2=O)c1C", "outcome": "inactive"}
{"smiles": "O=C1NC(=O)N(CCc2ccc(F)cc2)C(=O)/C1=C/C=C/c1ccccc1", "outcome": "inactive"}
{"smiles": "COCCn1c(C)cc(C2=NNC(=Nc3ccc(F)cc3)SC2)c1C", "outcome": "inactive"}
{"smiles": "CCOc1ccc(Nc2nc(Cl)nc(N3CCN(c4ccc(OC)cc4)CC3)n2)cc1", "outcome": "inactive"}
{"smiles": "COC(=O)c1c(NC(=O)c2cccs2)sc2c1CCCC2", "outcome": "inactive"}
{"smiles": "CC(C(=O)O)N1C(=O)c2cccc3cccc1c23", "note": "(stereo unspecified)", "outcome": "inactive"}
{"smiles": "COCCN1C(=O)c2oc3c(C)cc(C)cc3c(=O)c2C1c1cccc(O)c1", "note": "(stereo unspecified)", "outcome": "inactive"}
{"smiles": "Cc1cc2cc(CNC(=O)c3cccs3)ccc2[nH]1", "outcome": "inactive"}
{"smiles": "COc1ccc(-n2c(C)cc(C(=O)CSc3nnc(-c4cccs4)o3)c2C)cc1", "outcome": "inactive"}
{"smiles": "Cc1ccc2c(c1)N(S(=O)(=O)c1cc(-c3cc(C)no3)ccc1C)CCO2", "outcome": "inactive"}
{"smiles": "C1=C(N2CCOCC2)/C(=C/c2nc3ccccc3[nH]2)CC1", "outcome": "inactive"}
{"smiles": "Cc1ccccc1C(OCC(O)CN1CCCCC1CCO)c1ccccc1", "note": "(stereo unspecified)", "outcome": "inactive"}
{"smiles": "CCc1ccc(S(=O)(=O)Nc2cc3c(cc2N2CCCCC2)n(C)c(=O)c(=O)n3C)cc1", "outcome": "inactive"}
{"smiles": "CC[C@@H](C)[C@@H](C(=O)N1CCN(C(=O)OC(C)(C)C)CC1)n1cc(CCC(=O)O)nn1", "outcome": "inactive"}
{"smiles": "N#Cc1c(-c2cccs2)nc(SCC(=O)c2ccc(Br)cc2)[nH]c1=O", "outcome": "inactive"}
{"smiles": "CN1CCN(C(=O)COc2ccc(C(C)(C)C)cc2Br)CC1", "outcome": "inactive"}
{"smiles": "CC(C)c1c(O)nc(SCCOc2ccc(Cl)cc2)[nH]c1=O", "outcome": "inactive"}
{"smiles": "Cc1cc(=O)[nH]c(SCc2cc(Cl)ccc2OC(F)F)n1", "outcome": "inactive"}
{"smiles": "O=C(CSC1=Nc2ccccc2C2=NC(CC(=O)NCc3ccco3)C(=O)N12)NCc1ccco1", "note": "(stereo unspecified)", "outcome": "inactive"}
{"smiles": "Cc1cc(C)c2cc(CN(Cc3nnnn3Cc3ccc(F)cc3)C3CCCC3)c(=O)[nH]c2c1", "outcome": "inactive"}
{"smiles": "O=S(=O)(c1ccc(OCC(O)CN2CCN(c3ccccc3Cl)CC2)cc1)N1CCOCC1", "note": "(stereo unspecified)", "outcome": "inactive"}
{"smiles": "COc1cccc(-n2c(SCC(=O)NC3CCCCC3)nc3n[nH]c(C)c3c2=N)c1", "outcome": "inactive"}
{"smiles": "CN(C)c1ccc(/C=C/C(=O)c2ccc(C(C)(C)C)cc2)cc1[N+](=O)[O-]", "outcome": "inactive"}
{"smiles": "COc1ccc(-c2nc(CS(=O)CC(=O)NCc3ccccn3)c(C)o2)cc1", "note": "(stereo unspecified)", "outcome": "inactive"}
{"smiles": "O=C(O)CC(Cn1cnnn1)c1ccccc1", "note": "(stereo unspecified)", "outcome": "inactive"}
{"smiles": "C[C@@H](C(=O)Nc1ccc2ccccc2c1)[C@@H]1C[C@@]1(C)[C@@H](NC(=O)c1cccnc1)c1ccccc1", "outcome": "inactive"}
{"smiles": "COC(=O)C1=C(C)N=C2SC(C)C(=O)N2C1/C=C/c1ccccc1", "note": "(stereo unspecified)", "outcome": "inactive"}
{"smiles": "CCCc1nc2ccccc2c(=O)n1NC(=O)c1c(O)c2ccccc2[nH]c1=O", "outcome": "inactive"}
